Compound activity deposited in PubChem BioAssay by National Center for Advancing Translational Sciences (NCATS).
Shown are actives, neighbours in structure and some others; about 2.4% of the full set was active somewhere.
D2 PAM-1: HTS Assay for Positive Allosteric Modulators of the Human D2 Dopamine Receptor: Primary Screen for Potentiators; D(2) dopamine receptor (Homo sapiens), P14416; HEK293 T-REx D2, calcium flux, EC20 dopamine potentiation; potentiation, % at 10 µM; 0.34% of 340,000 active; AID 485347, 2010;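 active = potentiation over 3 SD above the plate norm, cut at about 30% in these data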
Target sequence (P14416 whole entry, looked up): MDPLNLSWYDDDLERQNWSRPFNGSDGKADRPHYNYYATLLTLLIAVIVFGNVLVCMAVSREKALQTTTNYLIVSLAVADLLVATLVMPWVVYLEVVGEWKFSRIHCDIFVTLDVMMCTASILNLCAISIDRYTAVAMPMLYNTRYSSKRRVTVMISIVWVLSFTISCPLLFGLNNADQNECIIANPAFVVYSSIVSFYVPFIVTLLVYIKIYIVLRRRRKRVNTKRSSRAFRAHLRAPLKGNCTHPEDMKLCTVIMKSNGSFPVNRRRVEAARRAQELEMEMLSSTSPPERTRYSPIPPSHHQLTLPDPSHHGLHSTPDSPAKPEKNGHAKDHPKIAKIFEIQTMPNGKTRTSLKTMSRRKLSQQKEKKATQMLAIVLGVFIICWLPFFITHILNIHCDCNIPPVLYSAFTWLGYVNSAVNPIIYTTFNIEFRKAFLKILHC
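Potentiation of an EC20 dopamine calcium response measured kinetically over 180 s, after a preceding 180 s compound-only read flagging agonists. Cells: inducible Hek293 Trex D2 line, 4000/well, cultured overnight at 30 C before dye loading.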
D2 PAM-2: Beta-Arrestin HTS for Positive Allosteric Modulators of the Human D2 Dopamine Receptor: Potentiators; 0.23% of 360,000 active; DiscoveRx D2 beta-arrestin cells, luminescence, 90 min; 100% = 57 uM dopamine signal; D(2) dopamine receptor (Homo sapiens), P14416; potentiation, % (no concentration beside the values); AID 624464, 2012; in the data active = potentiation above about 50%; inconclusive = mostly about 30% to 49%
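PathHunter D2 cells, attached overnight at 37 deg C, received compound in DMSO plus dopamine at EC20 (50 nM final) for 90 min at 37 deg C. Beta-arrestin recruitment was read as luminescence after 1 h with detection reagent at ambient temperature.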
D2 ag-1: Beta-Arrestin HTS for Positive Allosteric Modulators of the Human D2 Dopamine Receptor: Agonists. D(2) dopamine receptor (Homo sapiens), P14416. DiscoveRx PathHunter D2 beta-arrestin, luminescence, 90 min; 100% = 57 uM dopamine signal. activation, % (test concentration not listed). 0.084% of 360,000 active; in the data active = activation above about 40%; inconclusive = between about 15% and that limit
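Agonist mode: compounds alone added to overnight-plated D2 PathHunter cells for 90 min at 37 C, with 57 uM final dopamine (EC100) defining full response. Beta-arrestin recruitment detected by chemiluminescent reagent, read after 1 h at ambient temperature.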
D2 antagonist: HTS Assay for Allosteric Antagonists of the Human D2 Dopamine Receptor: Primary Screen for Antagonists. 2% of 340,000 active. D(2) dopamine receptor (Homo sapiens), P14416. AID 485344, 2010. HEK293 TREx D2 cells, calcium flux, dopamine EC80. inhibition, % at 10 µM; in the data active = inhibition above about 30%; inactive = below that, where a call was filed
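Calcium flux kinetic readout in an inducible HEK293 TREx D2 line plated overnight at 30 C. After 180 s compound exposure, an EC80 dopamine challenge follows with another 180 s kinetic read to detect antagonism.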
D2 ag-2: HTS Assay for Allosteric Agonists of the Human D2 Dopamine Receptor: Primary Screen for Agonists; AID 485358, 2010; HEK293 T-REx D2 cells, calcium flux agonist mode; activation, % at 2 µM; D(2) dopamine receptor (Homo sapiens), P14416; 0.53% of 340,000 active;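 active = activation over 3 SD above normal in the single-dose calcium agonist read, cut at about 30% in these data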
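Tetracycline-induced HEK293 Trex cells with D2 receptor force-coupled to calcium signaling, plated overnight at 30 C and loaded with no-wash calcium dye. Calcium flux read kinetically for 180 s after compound addition; responses flag agonists.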
Hits are given with their value; – = inactive; ? = inconclusive; · = not tested or not shown; ! = not active in a repeat.

SMILES	D2 PAM-1	D2 PAM-2	D2 ag-1	D2 antagonist	D2 ag-2
CCOC(=O)CNC(=O)CSc1nnc(-c2ccc(OC)cc2)n1CC	–	–	–	35	–
O=C(c1ccco1)N1CCN(C(c2ccccn2)c2nnnn2C2CCCC2)CC1 (stereo not drawn)	35	–	–	–	–
O=C(C1CC1)N1CCc2cc(Br)cc(S(=O)(=O)NCCCN3CCCC3)c21	–	–	–	39	–
COc1ccc(Cl)cc1NS(=O)(=O)c1cccc(C(=O)NCC(c2ccco2)N2CCCC2)c1 (stereo not drawn)	–	–	–	38.5	–
CNC(=O)c1ccc(-c2sc3nc(N4CCOCC4)c4c(c3c2N)CC(C)(C)OC4)o1	–	–	–	41	–
Cc1ccc(S(=O)(=O)CCSc2nc(C)cc(C)c2C#N)cc1	33	–	–	–	–
CS(=O)(=O)N(Cc1ccccc1)c1ccc(C(=O)NCC2CCCO2)cc1 (stereo not drawn)	–	–	–	33	–
O=C(CNC(=O)c1cccs1)N/N=C/c1c(F)cccc1Cl	–	–	–	31	–
Cc1ccc(C(C)C)c(OCCCN2CCc3ccccc3C2)c1	–	–	–	30	–
COc1ccc(S(=O)(=O)N2CCC(C(=O)Nc3cc(C(F)(F)F)ccc3Cl)CC2)cc1	–	·	·	·	–
Cc1ccc(C)c(-n2c(N)c(C#N)c3nc4ccccc4nc32)c1	–	·	·	·	–
CCOc1ccccc1N(C(=O)CNC(=O)c1ccco1)C(C(=O)NC1CCCC1)c1ccncc1 (stereo not drawn)	–	–	–	–	–
CC1CCCN(CCCNC(=O)c2coc3nc4ccccc4nc23)C1 (stereo not drawn)	–	–	–	32.6	–
COc1ccc(/C=N/Nc2nnc(-c3ncc[nH]3)c3ccccc23)cc1	–	–	–	47.4	–
CCOC(=O)c1cc(-c2ccc(C)cc2)nn1Cc1ccccc1	–	·	·	·	–
CCCNC(=S)NC1CC2CCC(C1)N2Cc1ccccc1 (stereo not drawn)	–	–	–	67.3	–
CC1c2ccccc2SC(CCCN(C)C)c2ccccc21 (stereo not drawn)	–	–	–	50	–
Cc1ccc(S(=O)(=O)n2cc(-c3ccccc3)c(N)n2)cc1	–	–	–	–	–
O=C(CN1C(=O)COc2ccccc21)NCCCN1CCc2ccccc2C1	–	–	–	57.7	–
CCCCCCCC(=O)Oc1ccc(C(=O)Nc2cc(C)on2)cc1	–	–	–	37	–
O=C(CSc1ccc(F)cc1)NNC(=O)c1ccccc1Br	–	–	–	–	–
CNC(=S)N/N=C/c1ccccc1OCC(=O)O	–	–	–	31	–
O=C1CCCN1CCCN=c1c([N+](=O)[O-])nn(-c2ccc(Cl)cc2)n1O	–	51.8	–	·	·
CC(C)c1ccc(N(C(=O)CNC(=O)c2ccco2)C(C(=O)NC2CCCC2)c2ccncc2)cc1 (stereo not drawn)	–	–	–	31	–
Cc1nc(C(=O)NCC(=O)c2ccccc2)c(C(F)(F)F)o1	–	–	–	32	–
SMILES	D2 PAM-1	D2 PAM-2	D2 ag-1	D2 antagonist	D2 ag-2
CN(C)S(=O)(=O)c1ccc(Cl)c(NC(=O)C2CCN(S(=O)(=O)c3cccs3)CC2)c1	–	–	–	31.1	–
Cc1cccc(NC(=O)CN2CCN(C(=O)CN3C(=O)NC4(CCCCC4C)C3=O)CC2)c1C (stereo not drawn)	·	–	–	·	·
O=c1[nH]c(Nc2ccc3c(c2)OCCO3)nnc1Cc1ccc(Cl)cc1	–	–	–	33.4	–
CCc1ccc(-n2c(=O)c3c(C)c(C(=O)N(C)C)sc3n(Cc3ccccc3F)c2=O)cc1	–	·	·	·	–
N#CC1=C(SCC(=O)NC23CC4CC(CC(C4)C2)C3)NC(=O)C(C#N)C12CCCCC2 (stereo not drawn)	94	–	–	–	–
CCCNC(=O)COCc1cc(-c2ccc(F)cc2)on1	–	·	·	·	–
COc1ccc(N2CCN(C(CNC(=O)CC(C)C)c3ccc4c(c3)OCO4)CC2)cc1 (stereo not drawn)	–	·	·	·	–
C=CCN(CC=C)C(=O)c1ccccc1NC(=O)c1ccccc1C	–	–	–	–	–
CS(=O)(=O)N1CCc2cc(C(=O)N3CCCCC3)ccc21	–	–	–	–	–
O=C1CCN(Cc2cccnc2)CCN1[C@H](CO)c1ccccc1	–	–	–	–	–
CN(CCOc1ccccc1)CCOc1ccccc1	–	–	–	37	–
O=C(COC(=O)c1ccc([N+](=O)[O-])o1)NCc1ccccc1	·	–	–	·	·
COc1ccccc1C(=O)NNC(=O)c1ccc(O)cc1	·	–	–	·	·
Cc1cc(C)nc(N/N=C/C2=C(N3CCOCC3)C(=C\c3ccc(Cl)cc3)/CC2)n1	–	–	–	–	–
O=C(c1ccc2nc(N3CCOCC3)sc2c1)N1CCC(Cc2ccccc2)CC1	–	–	–	31.8	–
CC12CCC(=O)N1C(C(=O)N1CCN(c3cccc(Cl)c3)CC1)CS2 (stereo not drawn)	–	–	–	71	–
COc1cccc(-n2cc(C(=O)Nc3ccccc3C(N)=O)c3ccccc3c2=O)c1	–	·	·	·	–
Cc1ccc2nc(SCC(=O)N3CCCCCC3)nc(=O)n2c1	–	–	–	–	–
Oc1ccc(C2=NN(c3ccccc3)C(c3ccc(F)cc3)C2)cc1 (stereo not drawn)	–	–	–	33	–
CCOC(=O)CSC1=Nc2ccccc2C2=NC(CCC(=O)NCc3ccccc3)C(=O)N12 (stereo not drawn)	–	·	·	·	–
CCCc1cc(=O)[nH]c(SCc2nc(-c3ccc(OCC)cc3)no2)n1	–	·	·	·	–
C(#CC1CCCCC1)c1ccc2c(c1)COc1c3ccccc3nn1-2	34	–	–	–	–
Cc1ccc(-n2cnnn2)c2cccnc12	–	–	–	–	–
CCN1C(=O)C(CC(=O)Nc2ccc(Cl)cc2)N(NC(=O)c2ccncc2)C1=S (stereo not drawn)	–	–	–	31	–
CC(N=C1NS(=O)(=O)c2ccccc21)C(=O)NCCCc1ccccc1 (stereo not drawn)	·	–	–	·	·
CCOC(=O)C1CCN(C(=O)c2ccc(NC(=O)c3nsc4ccccc34)cc2)CC1	–	·	·	·	–
Cc1cccc(NC(=S)NC2CCN(Cc3ccccc3)CC2)c1C	–	–	–	94	–
